70 compounds from the supplement of paper PMC12340641 can be followed below.

In all, about 1,000 compounds were measured (“relative growth in counter assay (no AraC = 100%, AraC + DMSO = 0%)”: median about -1.1, highest 2% from about 20 on). This is one part of a sample in which the highest values are shown more often than they occur.

The experiment concerns HEK293FT dCK*-only. Description: relative growth in counter assay (no AraC = 100%, AraC + DMSO = 0%); higher = more growth rescue independent of IKZF1. To be noted: compound concentration: 5 uM; AraC concentration: 0.3 uM; overnight pretreatment + 4 days AraC. The method, then:
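Growth recovery screen of the molecular-glue-like (Specs) library. HEK293FT cells expressing a dCK*-IKZF1 fusion (primary) or dCK* alone (counter) were pretreated overnight with compound at 5 uM, then given 0.3 uM AraC for 4 days. Hoechst nuclei were counted by imaging. Primary: normalised to pomalidomide (100%) and DMSO (0%), mean of 2 replicates. Counter: normalised to no-AraC (100%) and AraC+DMSO (0%), single replicate.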
On to `Cc1nc(Nc2cccc(C3CN(C(=O)c4cn5cccc(C)c5n4)CCO3)n2)sc1C` (stereo not given), for which the “relative growth in counter assay” value is 2.16%.
With `Cc1ccn(CCC(=O)N2CCOC(c3cccc(Nc4ncc(C)s4)n3)C2)n1` (stereo not given), the “relative growth in counter assay” value was -1.16%.
In the case of `O=C(NCc1cnc(Nc2cccc(C3CCN(C(=O)C4CCCCC4)CC3)n2)s1)c1cccc(F)c1`, the “relative growth in counter assay” value was -9.34%.
Under `O=C(O)CCOCCOCCNc1ccc2c(c1)C(=O)N(C1CCC(=O)NC1=O)C2=O` (stereo not given) stands -0.35%.
For `NC(=O)CN1CCC(Cc2cccc(Nc3nccs3)n2)CC1`, the “relative growth in counter assay” value was -23.2%.
Under `CCOCCC(=O)Nc1ccc(S(=O)(=O)Nc2nccc(C)n2)cc1` stands -2.85%; under `CN(C)CC(=O)N1CCCC1c1cccc(Nc2nccs2)n1` (stereo not given), -0.55%.
`COc1ccc(CCC(=O)N2CCOC(c3cccc(Nc4ncc(C)s4)n3)C2)cc1` (stereo not given): the “relative growth in counter assay” value is 9.66%.
Take `Cc1cc(C)nc(NS(=O)(=O)c2ccc(NC(=O)CCl)cc2)n1`: the “relative growth in counter assay” value worked out at 23.6%.
As for `Cc1cc(C)nc(NS(=O)(=O)c2ccc(NC(=O)CSc3nnnn3-c3ccccc3)cc2)n1`, the “relative growth in counter assay” value was 1.47%.
On to `COc1cc(NS(=O)(=O)c2ccc(NC(=O)/C=C/C(=O)O)cc2)nc(OC)n1`, for which the “relative growth in counter assay” value was 2.31%.
Take `COCC(=O)N1CCCC1c1cccc(Nc2ncc(C)s2)n1` (stereo not given): the “relative growth in counter assay” value was 0.29%.
As to `O=C(Nc1ccc(S(=O)(=O)Nc2ncccn2)cc1)c1ccc(Br)cc1`, the “relative growth in counter assay” value was 1.1%.
Take `CC(C)CC(C(=O)Nc1ccc(S(=O)(=O)Nc2ccccn2)cc1)N1C(=O)c2ccccc2C1=O` (stereo not given): the “relative growth in counter assay” value is 0.21%.
Under `Cc1cnc(Nc2cccc(C3CN(C(=O)C4(c5ccccc5)CC4)CCO3)n2)s1` (stereo not given) stands -7.66%; under `Cc1noc(CCC(=O)N2CCOC(c3cccc(Nc4nc(C)c(C)s4)n3)C2)n1` (stereo not given), 5.54%.
In the case of `O=C(O)CCOCCOCCOCCOCCNc1ccc2c(c1)C(=O)N(C1CCC(=O)NC1=O)C2=O` (stereo not given), the “relative growth in counter assay” value came out at 9.95%.
On to `CCCC(=O)Nc1ccc(S(=O)(=O)Nc2cc(OC)nc(OC)n2)cc1`, for which the “relative growth in counter assay” value is -1.4%.
Under `COc1ccccc1OCC(=O)Nc1ccc(S(=O)(=O)Nc2nc(C)cc(C)n2)cc1` stands -7.04%.
`O=C1c2ccc(Oc3ccc(NC(=O)C(F)(F)F)cc3)cc2C(=O)N1c1ccc(O)cc1`: the “relative growth in counter assay” value was -3.44%.
In the case of `Cc1cnc(Nc2cccc(C(CO)C3CCN(C(=O)c4cccc(Cl)c4F)CC3)n2)s1` (stereo not given), the “relative growth in counter assay” value was determined as -1.22%.
To `COCC(=O)N1CCOC(c2cccc(Nc3nc(C)cs3)n2)C1` (stereo not given) belongs 2.47%; to `Cc1cc(C)c2[nH]c3nc(SCC(=O)Nc4ccc(Cl)cc4)nnc3c2c1`, -17.9%.
Turning to `O=C(CCCOc1ccccc1)Nc1ccc(S(=O)(=O)Nc2ncccn2)cc1`, the “relative growth in counter assay” value is 2.79%.
Take `Cc1cnc(Nc2cccc(C3CN(C(=O)c4ccccn4)CCO3)n2)s1` (stereo not given): the “relative growth in counter assay” value was -7.73%.
In the case of `CCCCc1cnc(Nc2cccc(C3CCN(C(=O)[C@@H]4CCCN4CCO)CC3)n2)s1`, the “relative growth in counter assay” value was 2.3%.
With `O=C(CSc1nnc2c(n1)[nH]c1ccc(Cl)cc12)Nc1ccc(Cl)cc1`, the “relative growth in counter assay” value amounted to 3.64%.
On to `COc1nccnc1NS(=O)(=O)c1ccc(NC(=S)NC(=O)/C=C/c2cccs2)cc1`, for which the “relative growth in counter assay” value amounted to 8.21%.
On to `Cc1cnc(Nc2cccc(C3CN(C(=O)C4CCCC4)CCO3)n2)s1` (stereo not given), for which the “relative growth in counter assay” value was -17%.
Take `Cc1ccc(Oc2cccc(N3C(=O)c4ccc(Oc5ccc(N)cc5)cc4C3=O)c2)cc1C`: the “relative growth in counter assay” value is -3.99%.
Turning to `COc1cccc(OC)c1C(=O)Nc1ccc(S(=O)(=O)Nc2nccc(C)n2)cc1`, the “relative growth in counter assay” value is -1.58%.
`O=S(=O)(Nc1ncccn1)c1ccc(-n2cnnn2)cc1`: the “relative growth in counter assay” value turned out to be -1.47%.
To `CCC(C)C(=O)Nc1ccc(S(=O)(=O)Nc2nccc(C)n2)cc1` (stereo not given) belongs -7.22%; to `CS(=O)(=O)Nc1ccc(S(=O)(=O)Nc2ncccn2)cc1`, 3.46%; to `Cc1cc(C)cc(OCC(=O)Nc2ccc(S(=O)(=O)Nc3cc(C)nc(C)n3)cc2)c1`, 7.68%.
`Cc1cc(C)nc(NS(=O)(=O)c2ccc(NC(=O)C(C)Oc3ccccc3F)cc2)n1` (stereo not given): the “relative growth in counter assay” value was 5.27%.
As to `O=C(Nc1ccc(S(=O)(=O)Nc2ccccn2)cc1)c1cc2ccccc2o1`, the “relative growth in counter assay” value is -2.82%.
For the compound `Cc1cnc(Nc2cccc(C3CN(C(=O)Cc4ccccc4)CCO3)n2)s1` (stereo not given), the “relative growth in counter assay” value is -5.45%.
Turning to `CCCc1cnc(Nc2cccc(C3CN(C(=O)C4CCCCC4)CCO3)n2)s1` (stereo not given), the “relative growth in counter assay” value is -12.3%.
Under `Cc1csc(Nc2cccc(C3CCCN3C(=O)c3ccc4c(c3)CCCN4C)n2)n1` (stereo not given) stands 13.3%.
For the compound `NC(=O)CN1CCCCC1c1csc(Nc2ccccn2)n1` (stereo not given), the “relative growth in counter assay” value came out at 8.38%.
Regarding `Cc1ccc(Nc2nc(-c3sc(NC(=O)c4ccccc4)nc3C)cs2)nc1`, the “relative growth in counter assay” value was found to be 74.3%.
In the case of `Cc1cnc(Nc2cccc(C3CN(C(=O)CCOc4cccc(F)c4)CCO3)n2)s1` (stereo not given), the “relative growth in counter assay” value was 19.7%.
On to `COc1cccc(OC)c1C(=O)N1CCOC(c2cccc(Nc3nc(C)cs3)n2)C1` (stereo not given), for which the “relative growth in counter assay” value came out at 10.3%.
In the case of `O=[N+]([O-])c1ccc(S(=O)(=O)Nc2ccc(S(=O)(=O)Nc3ncccn3)cc2)cc1`, the “relative growth in counter assay” value amounted to 0.33%.
Regarding `Cc1cnc(Nc2cccc(C3CN(C(=O)CCC4CCCCC4)CCO3)n2)s1` (stereo not given), the “relative growth in counter assay” value is -1.73%.
Under `Cc1nc(Nc2cccc(C3CCN(CC(=O)N4CCC(C)CC4)CC3)n2)sc1C` stands 26.6%.
Regarding `CNC(=O)C1(c2cccc(Nc3ncc(C)s3)n2)CCN(C(=O)C2CCCCC2)CC1`, the “relative growth in counter assay” value amounted to -21.2%.
As to `CC(C)c1cnc(Nc2cccc(C3CCN(C(=O)C4CCCCC4)CC3)n2)s1`, the “relative growth in counter assay” value amounted to 11%.
Under `COc1ccc(Cl)cc1NC(=O)CSc1nnc2c(n1)[nH]c1ccc(F)cc12` stands 5.27%; under `COc1cc2c(cc1CCC(=O)N1CCCC1c1cccc(Nc3nccs3)n1)CCC2` (stereo not given), -3.49%.
Under `O=C(Nc1ccc(S(=O)(=O)Nc2ccccn2)cc1)c1cccc(Cl)c1` stands -0.42%; under `CC(C)(C)CC(=O)Nc1ccc(S(=O)(=O)Nc2ncccn2)cc1`, -0.2%.
As for `Cc1csc(Nc2cccc(C3CCCN3C(=O)c3cnc(C)nc3C)n2)n1` (stereo not given), the “relative growth in counter assay” value was found to be -4.08%.
Consider `O=C(CC(c1ccccc1)c1ccccc1)Nc1ccc(S(=O)(=O)Nc2ncccn2)cc1`, for which the “relative growth in counter assay” value is -1.59%.
Consider `COc1cccc(C(=O)Nc2ccc(S(=O)(=O)Nc3cc(C)nc(C)n3)cc2)c1`, for which the “relative growth in counter assay” value was 0.7%.
With `COc1cccc(C(=O)Nc2ccc(S(=O)(=O)Nc3ncccn3)cc2)c1`, the “relative growth in counter assay” value was -5%.
Turning to `CC(=O)Nc1ccc(S(=O)(=O)N(Cc2ccccc2)c2ccccn2)cc1`, the “relative growth in counter assay” value turned out to be 21%.
With `Cc1csc(Nc2cccc(C3CN(C(=O)CCC4CCCC4)CCO3)n2)n1` (stereo not given), the “relative growth in counter assay” value amounted to 32.3%.
Under `CCC(Oc1ccccc1)C(=O)Nc1ccc(S(=O)(=O)Nc2ncccn2)cc1` (stereo not given) stands 27.4%; under `COc1ccc(NC(=O)CN2CCC(c3cccc(Nc4nc(C)cs4)n3)CC2)cc1`, 13.8%.
For the compound `Cc1cc(C)nc(SCC(=O)Nc2ccc(S(=O)(=O)Nc3ncccn3)cc2)n1`, the “relative growth in counter assay” value is 19.9%.
As for `Cc1nc(Nc2cccc(C3CCCN3C(=O)c3cc4ccc(F)cc4[nH]3)n2)sc1C` (stereo not given), the “relative growth in counter assay” value stood at 9.01%.
Consider `COC(C)(C)C(=O)N1CCOC(c2cccc(Nc3ncc(C)s3)n2)C1` (stereo not given), for which the “relative growth in counter assay” value was found to be -13%.
On to `CCCOc1ccccc1C(=O)Nc1ccc(S(=O)(=O)Nc2nc(C)cc(C)n2)cc1`, for which the “relative growth in counter assay” value was 2.83%.
In the case of `Cc1csc(Nc2cccc(C3CN(C(=O)CCOc4ccccc4C)CCO3)n2)n1` (stereo not given), the “relative growth in counter assay” value was determined as 49.2%.
`COCC(C)NC(=O)CN1CCC(c2cccc(Nc3ncc(C)s3)n2)CC1` (stereo not given): the “relative growth in counter assay” value was -1.08%.
As for `CCOCC(=O)Nc1ccc(S(=O)(=O)Nc2ncccn2)cc1`, the “relative growth in counter assay” value is -2.18%.
As for `Cc1cnc(Nc2cccc(C3CCN(C(=O)CCc4nc5ccccc5[nH]4)CC3)n2)s1`, the “relative growth in counter assay” value was -4.59%.
As to `Cc1csc(Nc2cccc(C3CCCN3C(=O)c3cn4cc(Cl)ccc4n3)n2)n1` (stereo not given), the “relative growth in counter assay” value was found to be 22.3%.
